Laboratory results reported in PubChem BioAssay (NCATS).
Records with an inconclusive call do not appear. The source made the active and inactive calls. Unless noted, the call rests on the fitted dose curve; in most records, active means well fitted curve in the direction sought with a large enough effect; inconclusive means small, poorly fitted or top-dose-only effect, or another doubt; inactive means no such curve, though single readings can be large; an effect the other way counts as inactive or inconclusive.

Experiments:
[1] = qHTS for inhibitors of adenylyl cyclases using a fission yeast platform: a pilot screen against the NCATS LOPAC library (AID 1347410);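 further: plate controls were DMSO vehicle for no effect and DPI positive control for full effect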
How it was run: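 Growth medium went into the plates first, then compounds were pinned (final up to 57 µM), then CHP2027 yeast were added. Plates were incubated overnight (18 h) at 30C in the dark, and GFP was measured by laser scanning cytometry.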

[2] = Validation qHTS assay for inhibitors of Activation Induced Cytidine Deaminase (AID): UDG Counterscreen signal (AID 1347427); further: 0% is about no effect
How it was run: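 Counterscreen read of UDG activity (2 U/mL, 4/3x) in the FRET deamination format with AID (1 uM, 4/3x), DJC20/DJC23 substrates (250 nM, 4x), 4 h at room temperature. NaOH stop, fluorescence at 560 ex/665 em.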

[3] = molecular target: Single-stranded DNA cytosine deaminase (Homo sapiens) (UniProt Q9GZX7); assay: Validation qHTS assay for inhibitors of Activation Induced Cytidine Deaminase (AID): AID signal (AID 1347429); further: on the % scale 0 is the no-effect control and ±100 the full control effect
Chain of Single-stranded DNA cytosine deaminase (Homo sapiens) (Q9GZX7 whole entry, looked up): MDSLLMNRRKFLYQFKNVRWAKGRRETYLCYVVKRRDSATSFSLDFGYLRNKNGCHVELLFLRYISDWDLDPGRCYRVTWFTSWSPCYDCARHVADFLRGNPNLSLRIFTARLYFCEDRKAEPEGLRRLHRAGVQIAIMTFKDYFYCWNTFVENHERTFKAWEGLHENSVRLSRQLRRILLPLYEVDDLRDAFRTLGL
How it was run: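 AID and UDG were combined and compounds added at final up to 114 uM, then DJC20/DJC23 FRET substrate was added for 4 hr at room temperature. NaOH was then added for 30 min before fluorescence was read at 540/590 nm.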

[4] = Primary qHTS for inhibitors of La Crosse Virus (LACV) - induced cell death in SH-SY5Y cells (AID 1508616);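 further: top concentration of the series differs between compounds; 0% = infected DMSO wells and 100% = uninfected DMSO wells; higher means more rescue of cells from virus-induced death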
How it was run: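 Luminescent ATP readout (ATPLite 1step, 5 min room temperature) measured rescue from LACV-induced death after 6 days of infection at 0.01 MOI; normalized to infected DMSO wells and uninfected DMSO wells.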

[5] = molecular target: Calcium and integrin-binding protein 1 (Homo sapiens) (UniProt Q99828); assay: Validation qHTS for Identification of Calcium Integrin Binding protein 1 (CIB1) Competitor (AID 1508618); further: on the % scale 0 is the no-effect control and ±100 the full control effect
Chain of Calcium and integrin-binding protein 1 (Homo sapiens) (Q99828 whole entry, looked up): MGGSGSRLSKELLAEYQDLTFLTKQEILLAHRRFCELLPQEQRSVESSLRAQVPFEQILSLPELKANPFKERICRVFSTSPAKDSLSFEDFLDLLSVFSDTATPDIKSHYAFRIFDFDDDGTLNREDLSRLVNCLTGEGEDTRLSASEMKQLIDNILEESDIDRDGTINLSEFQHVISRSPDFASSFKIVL
How it was run: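 CIB1-GST (1 uM final) incubated 15 min at room temperature with compounds (up to 114 uM), then FITC-labelled alphaIIb peptide (100 nM) added. FP read (Ex 480/Em 540) after 15 min, pH 7.4 buffer containing 5 mM CaCl2.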

[6] = molecular target: Calcium and integrin-binding protein 1 (Homo sapiens) (UniProt Q99828); assay: Primary qHTS for Identification of Calcium Integrin Binding Protein 1 (CIB1) Competitor (AID 1508620);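 further: GST tagged CIB1 binding a fluorescein labelled alphaIIb integrin peptide tracer; top concentration of the series differs between compounds; on the % scale 0 is the no-effect control and ±100 the full control effect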
How it was run: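 Fluorescence polarization competition: CIB1-GST (1 uM final) preincubated with compound 15 min at room temperature, then FITC-labeled alphaIIb peptide (100 nM final) added for another 15 min. Polarization read at Ex 480/Em 540.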

[7] = Primary qHTS for small molecule stabilizers of the endoplasmic reticulum resident proteome: Secreted ER Calcium Modulated Protein (SERCaMP) assay (AID 1508630); further: on the % scale 0 is the no-effect control and ±100 the full control effect
How it was run: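 GLuc-SERCaMP-expressing SH-SY5Y cells, pretreated 16 h with compound, are challenged with thapsigargin to empty ER calcium stores; after 4 h, coelenterazine is added directly to the medium and luminescence is imaged.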

Papain (Carica papaya) = Papain (Carica papaya) (UniProt P00784); assay: Primary qHTS assay for inhibitors of the protease papain (AID 1645873)
Chain of Papain (Carica papaya) (P00784 whole entry, looked up): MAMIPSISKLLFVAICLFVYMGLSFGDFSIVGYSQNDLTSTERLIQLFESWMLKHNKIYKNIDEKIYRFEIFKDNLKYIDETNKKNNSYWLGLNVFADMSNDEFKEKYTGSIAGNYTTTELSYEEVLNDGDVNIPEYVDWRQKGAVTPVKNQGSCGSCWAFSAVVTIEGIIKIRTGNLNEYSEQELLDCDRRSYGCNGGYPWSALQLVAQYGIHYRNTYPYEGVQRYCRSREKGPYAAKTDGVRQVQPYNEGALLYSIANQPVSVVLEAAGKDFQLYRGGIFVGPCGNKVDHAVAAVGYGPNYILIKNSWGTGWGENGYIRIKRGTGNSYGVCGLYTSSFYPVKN

[8] = qHTS to identify inhibitors of the type 1 interferon - major histocompatibility complex class I in skeletal muscle: primary screen against the NCATS Mechanism Interrogation Plate v5.0 (MIPE) Libary (AID 1347411);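 further: plate controls were vehicle for no effect and reference inhibitor for full effect; nearly all actives have a fitted effect of over 65% in size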
How it was run: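 Immortalized human C25cl48 myoblasts with HiBit knocked into endogenous HLA-B*08:01 were stimulated with 4.0 ng/ml IFN-beta and exposed to compounds (11-point 1:3 titration, top 46 uM final) for 24 hrs at 37 C; HiBiT lytic luminescence measured.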

[9] = molecular target: Cytochrome P450 2D6 (Homo sapiens) (UniProt P10635); assay: Cytochrome P450 family 2 subfamily D member 6 (CYP2D6) small molecule antagonists: luciferase biochemical (cell-free) qHTS assay (AID 1645840; active means well fitted curve in the direction sought with a large enough effect in the repeat runs; an effect the other way counts as inactive or inconclusive; further: nearly all actives have a fitted effect of over 55% in size; further: potency means the concentration at half of the fitted maximal effect)
Chain of Cytochrome P450 2D6 (Homo sapiens) (P10635 whole entry, looked up): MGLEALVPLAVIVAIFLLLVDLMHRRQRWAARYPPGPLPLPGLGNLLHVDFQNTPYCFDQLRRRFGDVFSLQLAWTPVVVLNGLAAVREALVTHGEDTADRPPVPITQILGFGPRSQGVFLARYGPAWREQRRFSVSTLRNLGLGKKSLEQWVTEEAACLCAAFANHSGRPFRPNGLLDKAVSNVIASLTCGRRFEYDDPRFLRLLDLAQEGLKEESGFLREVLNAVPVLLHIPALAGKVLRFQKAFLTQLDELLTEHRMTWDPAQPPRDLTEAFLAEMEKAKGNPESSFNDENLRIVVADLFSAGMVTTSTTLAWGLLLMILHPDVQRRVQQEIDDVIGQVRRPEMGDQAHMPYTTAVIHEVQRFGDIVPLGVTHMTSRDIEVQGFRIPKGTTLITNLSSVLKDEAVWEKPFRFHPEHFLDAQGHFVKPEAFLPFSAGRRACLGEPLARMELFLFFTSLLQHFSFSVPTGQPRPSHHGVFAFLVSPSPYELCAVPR
How it was run: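 P450-Glo luminescent screen: recombinant CYP2D6 enzyme–proluciferin substrate mix preincubated with compound 10 min at room temperature, then NADPH regeneration added for 1 h at room temperature. Detection reagent added for 20 min; luciferin light read as relative luminescence units.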

[10] = molecular target: Cytochrome P450 2C9 (Homo sapiens) (UniProt P11712); assay: Cytochrome P450 family 2 subfamily C member 9 (CYP2C9) small molecule antagonists: luciferase biochemical (cell-free) qHTS assay (AID 1645842; active means well fitted curve in the direction sought with a large enough effect in the repeat runs; an effect the other way counts as inactive or inconclusive; further: nearly all actives have a fitted effect of over 55% in size; further: potency means the concentration at half of the fitted maximal effect)
Chain of Cytochrome P450 2C9 (Homo sapiens) (P11712 whole entry, looked up): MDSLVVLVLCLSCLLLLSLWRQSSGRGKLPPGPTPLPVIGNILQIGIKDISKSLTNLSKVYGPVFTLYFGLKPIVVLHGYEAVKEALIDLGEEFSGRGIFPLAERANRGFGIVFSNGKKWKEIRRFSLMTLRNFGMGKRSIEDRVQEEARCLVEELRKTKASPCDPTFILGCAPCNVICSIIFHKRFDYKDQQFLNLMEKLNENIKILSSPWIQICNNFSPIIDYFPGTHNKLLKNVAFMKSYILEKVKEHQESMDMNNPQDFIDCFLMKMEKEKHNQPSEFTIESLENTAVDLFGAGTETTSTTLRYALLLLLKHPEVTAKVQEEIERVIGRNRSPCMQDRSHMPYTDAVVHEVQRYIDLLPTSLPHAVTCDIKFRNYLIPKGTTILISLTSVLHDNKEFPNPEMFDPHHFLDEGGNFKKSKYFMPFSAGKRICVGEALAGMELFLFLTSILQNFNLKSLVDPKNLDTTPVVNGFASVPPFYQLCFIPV
How it was run: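 Luminescence, after 20 min with luciferin detection reagent, reflected CYP2C9 turnover during a 1 h NADPH-driven reaction at 37C. Enzyme-substrate mix contained 0.4% bovine serum albumin and was preincubated with compound 10 min at room temperature.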

[11] = molecular target: Protein phosphatase 1D (Homo sapiens) (UniProt O15297); assay: RapidFire Mass Spectrometry qHTS Assay for Modulators of WT P53-Induced Phosphatase 1 (WIP1) (AID 1347424);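 further: amount of dephosphorylated VEPPL-S-QETFS peptide product formed by WIP1; series mostly up to about 63 µM; plate controls were DMSO wells for no effect and GSK830371 inhibitor control at 10 µM for full effect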
Chain of Protein phosphatase 1D (Homo sapiens) (O15297 whole entry, looked up): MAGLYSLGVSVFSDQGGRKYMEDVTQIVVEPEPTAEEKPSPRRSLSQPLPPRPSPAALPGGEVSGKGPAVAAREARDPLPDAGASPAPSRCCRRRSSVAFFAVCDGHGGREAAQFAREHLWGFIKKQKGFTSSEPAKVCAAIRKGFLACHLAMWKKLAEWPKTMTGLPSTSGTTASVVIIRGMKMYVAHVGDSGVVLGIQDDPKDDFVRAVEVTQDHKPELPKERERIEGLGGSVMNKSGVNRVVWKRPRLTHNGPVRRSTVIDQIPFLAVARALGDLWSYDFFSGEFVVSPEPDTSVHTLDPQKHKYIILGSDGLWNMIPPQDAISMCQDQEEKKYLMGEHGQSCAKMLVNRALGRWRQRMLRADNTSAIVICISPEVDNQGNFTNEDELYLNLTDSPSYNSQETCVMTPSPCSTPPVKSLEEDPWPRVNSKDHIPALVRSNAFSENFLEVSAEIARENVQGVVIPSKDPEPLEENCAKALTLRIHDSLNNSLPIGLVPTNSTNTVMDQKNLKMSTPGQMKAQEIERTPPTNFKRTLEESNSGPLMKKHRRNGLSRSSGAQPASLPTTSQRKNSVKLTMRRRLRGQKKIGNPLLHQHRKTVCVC
How it was run: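 WIP1 (10 nM final) was preincubated 1 h at room temperature with compounds in Tris-HCl pH 7.5, 30 mM MgCl2, TCEP, EGTA, BSA; 2 uM VEPPL-pS-QETFS phosphopeptide was added for 5 min, quenched with formic acid, and dephosphorylated product quantified by RapidFire MS.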

[12] = molecular target: Protein phosphatase 1D (Homo sapiens) (UniProt O15297); assay: Rhodamine-PBP qHTS Assay for Modulators of WT P53-Induced Phosphatase 1 (WIP1) (AID 1347425); further: % of control where 0% means no effect
How it was run: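 The read-out is the change in Rhodamine-PBP fluorescence (f1 - f0, ex 525/em 598 nm) as Pi is released, read each minute for 11 min. Final reaction: 5 nM WIP1, 10 uM phosphopeptide VEPPL-pS-QETFS, 10 uM Rh-PBP, 50 mM Tris-HCl pH 7.5, 30 mM MgCl2. Compound was preincubated with enzyme for 1 hour at room temperature.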

[13] = A High-Content qHTS Against Drug Library for the Identification of Small Molecules that Inhibit DYT1 Early Onset Primary Dystonia-Associated Cell Pathology (AID 1645839; calls by dose curve; further: series mostly up to about 46 µM)
How it was run: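 Readout: %pathology, the punctate EGFP-TorsinA distribution from imaging, as the primary channel and cell count as the toxicity counterscreen. HEK293 Flp-In cells expressing delE TorsinA were induced with tetracycline and treated with compound for 48 h.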

[14] = Counterscreen qHTS for small molecule stabilizers of the endoplasmic reticulum resident proteome: GLuc-NoTag assay (AID 1508627);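 further: SH-SY5Y cells given compound then 100 nM thapsigargin to empty ER calcium; series mostly up to about 76 µM; 0% = thapsigargin alone and -100% = DMSO vehicle control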
How it was run: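 SH-SY5Y cells stably expressing constitutively secreted GLuc (no SERCaMP tag) were pre-incubated 5 h, treated with compound for 19 h, then 100 nM thapsigargin for 4 h at 37C; medium GLuc read by coelenterazine luminescence.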

[15] = Confirmatory qHTS for small molecule stabilizers of the endoplasmic reticulum resident proteome: Secreted ER Calcium Modulated Protein (SERCaMP) assay (AID 1508628);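 further: SH-SY5Y cells given compound 16 h then thapsigargin 100 nM for 4 h; series mostly up to about 76 µM; on the % scale 0 is the no-effect control and ±100 the full control effect; nearly all actives have a fitted effect of over 40% in size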
How it was run: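 We seeded SH-SY5Y-GLuc-SERCaMP cells, added compounds (three concentrations in the primary run, eleven up to 76.6 uM in confirmation), incubated 16 h, depleted ER calcium with thapsigargin, and read luciferase 4 h later.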

[16] = Cell Viability qHTS for small molecule stabilizers of the endoplasmic reticulum resident proteome (AID 1508629); conditions: cell viability counter-screen, 100 nM thapsigargin for final 4 h
[17] = molecular target: Cytochrome P450 3A4 (Homo sapiens) (UniProt P08684); assay: Cytochrome P450 family 3 subfamily A member 4 (CYP3A4) small molecule antagonists: luciferase qHTS assay (AID 1645841; active means well fitted curve in the direction sought with a large enough effect in the repeat runs; an effect the other way counts as inactive or inconclusive; further: nearly all actives have a fitted effect of over 45% in size)
Chain of Cytochrome P450 3A4 (Homo sapiens) (P08684 whole entry, looked up): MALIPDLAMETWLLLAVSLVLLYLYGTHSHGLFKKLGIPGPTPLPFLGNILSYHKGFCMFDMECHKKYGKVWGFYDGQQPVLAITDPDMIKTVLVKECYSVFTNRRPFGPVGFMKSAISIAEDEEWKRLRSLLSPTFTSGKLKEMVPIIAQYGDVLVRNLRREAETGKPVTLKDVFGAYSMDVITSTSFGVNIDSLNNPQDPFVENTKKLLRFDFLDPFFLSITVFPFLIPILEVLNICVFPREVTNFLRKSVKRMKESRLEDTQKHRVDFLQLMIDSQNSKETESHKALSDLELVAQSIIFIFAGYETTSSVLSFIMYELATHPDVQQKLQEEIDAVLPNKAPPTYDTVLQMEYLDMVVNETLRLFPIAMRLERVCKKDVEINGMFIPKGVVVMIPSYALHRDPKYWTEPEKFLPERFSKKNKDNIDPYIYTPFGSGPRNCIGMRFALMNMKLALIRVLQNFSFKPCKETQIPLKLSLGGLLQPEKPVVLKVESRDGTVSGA
How it was run: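 P450-Glo CYP3A4 enzyme with proluciferin substrate was preincubated with DMSO-dissolved compounds for 10 min at room temperature. NADPH regeneration solution started a 1 h reaction. Detection reagent stopped it, and luminescence was read after 20 min.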

CC1CC2C3CCC4=CC(=O)C=C[C@]4(C)[C@@]3(F)[C@@H](O)C[C@]2(C)[C@@]1(O)C(=O)CO (stereo partly drawn)
inactive: outcome [1] | outcome [2] | outcome [3] | Potency [4] | outcome [5] | outcome [6] | Potency [7] | Potency (Papain (Carica papaya))

CCN(CC)CCn1c(=O)c(Cc2ccc(OC)cc2)nc2ccccc21
active: Potency [9] 7.56 µM
inactive: outcome [1] | Potency [8] | outcome [2] | outcome [3] | Potency [4] | outcome [5] | outcome [6] | Potency [7] | Potency [10] | Potency (Papain (Carica papaya))

NC(N)=NC(N)=NCCc1ccccc1
inactive: Potency [8] | outcome [11] | outcome [12] | Potency [4] | outcome [6] | Potency [7] | Potency [13]
active: Potency [9] 6.17 µM

CCn1cc(C(=O)O)c(=O)c2cc(F)c(N3CCNCC3)cc21
inactive: Potency [8] | outcome [11] | outcome [12] | Potency [4] | outcome [6] | Potency [7] | Potency [13] | Potency [9] | Potency [10]

S=P(N1CC1)(N1CC1)N1CC1
active: Potency [9] 53 µM | Potency [10] 36.4 µM
inactive: Potency [8] | outcome [11] | Potency [4] | outcome [6] | outcome [14] | Potency [15] | max response [16] 22.2% | Potency [13]

CC(N)C12CC3CC(CC(C3)C1)C2 (stereo not drawn)
inactive: Potency [8] | outcome [11] | outcome [12] | Potency [4] | outcome [6] | Potency [7] | Potency [13] | Potency [9] | Potency [10]

CNC1CCCN(c2c(F)cc3c(=O)c(C(=O)O)cn(C4CC4)c3c2OC)C1 (stereo not drawn)
inactive: Potency [8] | outcome [11] | Potency [4] | outcome [6] | Potency [7] | Potency [13] | Potency [9] | outcome [17] | Potency [10]

O=c1oc2c(O)c(O)cc3c(=O)oc4c(O)c(O)cc1c4c23
inactive: Potency [8] | outcome [11] | outcome [12] | Potency [4] | outcome [6] | Potency [7] | Potency [13] | Potency [9] | Potency [10]

CC[C@H](NC(C)C)[C@H](O)c1ccc(O)c2[nH]c(=O)ccc12
inactive: Potency [8] | outcome [11] | outcome [12] | Potency [4] | outcome [6] | Potency [7] | Potency [13] | Potency [10]

Cn1nnc2c(C(N)=O)ncn2c1=O
inactive: Potency [8] | outcome [11] | outcome [12] | Potency [4] | outcome [6] | Potency [7] | Potency [13] | Potency [9] | Potency [10]

COC(c1ccccc1)(c1ccccc1)[C@H](Oc1nc(C)cc(C)n1)C(=O)O
inactive: Potency [8] | outcome [11] | Potency [4] | outcome [6] | Potency [7] | Potency [13] | Potency [9] | Potency [10]
